Source: PubChem BioAssay
Tg IFNy HTS – T. gondii growth inhibition with IFN-gamma, primary screen, cell-based; hit rate 3.8% among 69,000; Toxoplasma gondii growth in IFN-gamma-treated host cells; hits give low values; activity change, negative = inhibition, % (no concentration beside the values); in the data active means activity change below about -70%, passing the limit was not always enough;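 further: host cells are HeLa cells infected with Toxoplasma gondii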
Numbers without * were called inactive; ! = not confirmed by another sample. Only a selection was taken, and hits are over-represented in it overall.

COc1cc(CCC(=O)N2CCC3(CC2)Nc2ccccc2-n2cccc23)cc(OC)c1OC was read as Tg IFNy HTS -20.
O=C1CCc2cc(S(=O)(=O)Nc3ccc(Cl)cc3)cc3c2N1CC3 was read as Tg IFNy HTS -17.
For CC(C)(C)c1cnc(CSc2cnc(NC(=O)C3CCNCC3)s2)o1 the results were Tg IFNy HTS -72*.
For CCOc1ccccc1-c1ccccc1NC(=O)c1cc(-c2ccc(F)cc2)no1 the results were Tg IFNy HTS -9.
Screening O=C1N(c2cncnc2)CCC12CCN(Cc1ccc(F)cc1)CC2 returned Tg IFNy HTS 3.
For Cc1ncc(C(=O)N2CCCC(CCc3ccc(F)cc3)C2)s1 (configuration not stated) the results were Tg IFNy HTS -14.
Screening Nc1cnn(CC(=O)N2CCCCC2)c1 returned Tg IFNy HTS -40.
`COc1ccc(Nc2nc(-c3nnc(-c4cccc(Cl)c4)o3)nc3ccccc23)cc1` gave Tg IFNy HTS 21.
`Cc1ccc2c(c1)c1c3n2CCN=C3CCC1` gave Tg IFNy HTS -21.
COc1cccc(CCn2ccnc2-c2cccc(O)c2)c1 was read as Tg IFNy HTS 6.
Screening COc1ccc(-n2c(=O)n(Cc3nc(-c4cc(C)ccc4C)oc3C)c(=O)c3cccnc32)cc1 returned Tg IFNy HTS 3.
`COc1ccc(-c2nc3c(s2)CN(S(=O)(=O)Cc2ccccc2)CC3)cc1OC` gave Tg IFNy HTS -35.
`CCOC(=O)c1cccc(NC(=O)N2CCC3(CC2)Nc2ccccc2-n2cccc23)c1` gave Tg IFNy HTS 214.
For NC(=O)Nc1cc(-c2cccc(F)c2)sc1C(=O)N[C@H]1CCCNC1 the results were Tg IFNy HTS -84*.
`CCn1c(CN2CCCC(n3c(=O)oc4ccc(Cl)cc43)C2)nc2ccccc21` (configuration not stated) gave Tg IFNy HTS -87*.
Screening Cc1nc(C)c(C(=O)N2CCc3cc(-c4csc(C5CC5)n4)ccc32)s1 returned Tg IFNy HTS -109*.
O=C1CCC(=O)N1CC(O)CCOc1ccc(OCCC(O)CN2C(=O)CCC2=O)cc1 (configuration not stated) was read as Tg IFNy HTS -2.
`Cc1cc(C(=O)N2CCC(c3nc4ccccc4cc3N)CC2)sc1C` gave Tg IFNy HTS 34.
For O=C(NCCc1csc(-c2ccccc2)n1)[C@H]1CCCN1C(=O)CCc1ccccc1 the results were Tg IFNy HTS 8.
Screening Cc1cc(C)n(CCCN(C)c2nc(-c3cccnc3)nc3c2cnn3C)n1 returned Tg IFNy HTS -36.
For Cc1cc(NC(=O)c2nnn(Cc3nc(-c4cccc(Cl)c4)oc3C)c2C)ccc1Br the results were Tg IFNy HTS 67.
`COCC(=O)N1CCc2c([nH]c3ccccc23)C1c1ccc(Cl)cc1` (configuration not stated) gave Tg IFNy HTS -16.
COCC(=O)N1CCc2c([nH]c3ccccc23)C1c1ccc(F)cc1 (configuration not stated) was read as Tg IFNy HTS 410.
For COc1cccc(NC(=O)c2nc(Nc3ccc(Cl)cc3)c3ccccc3n2)c1 the results were Tg IFNy HTS -56.
O=C(Nc1ccccc1)Nc1ccc(-c2ccc(C(=O)[C@@H]3CCC[C@@H]3C(=O)O)cc2)cc1 was read as Tg IFNy HTS 30.
`COc1ccc2c(c1)NC1(CCN(C(=O)Cc3ccc(F)cc3)CC1)c1cccn1-2` gave Tg IFNy HTS -84*.
O=C(NCC1CC1)C1CCC2(CCN(Cc3ccccn3)CC2)O1 (configuration not stated) was read as Tg IFNy HTS 2.
`O=C(NCc1ccc(Cl)cc1)c1c(O)c2cccnc2n(-c2cccc(F)c2)c1=O` gave Tg IFNy HTS 139.
Screening O=C(CN1CCC(c2ccccc2)C1)NC1CCC(n2cnnc2)CC1 (configuration not stated) returned Tg IFNy HTS -3.
Screening CC1(C)CC[C@]2(C(=O)O)CC[C@]3(C)C(=CC[C@@H]4[C@@]5(C)CC[C@H](O)C(C)(C)[C@@H]5CC[C@]43C)[C@@H]2C1 returned Tg IFNy HTS -72*!.
`Cc1nc(-c2ccccc2F)sc1C(=O)Nc1cnn(Cc2cccc(F)c2)c1` gave Tg IFNy HTS -89*.
`CCOC(=O)C1CCCN(c2nc(-c3ccc(OC)cc3)nc3ccccc23)C1` (configuration not stated) gave Tg IFNy HTS -18.
For Cn1cnnc1Sc1cc(C#N)c(C#N)cc1Sc1nncn1C the results were Tg IFNy HTS -41.
CSc1ccc(C2c3[nH]c4ccccc4c3CCN2C(=O)c2cccc(Cl)c2)cc1 (configuration not stated) was read as Tg IFNy HTS -18.
CC(=O)Nc1nc(C)c(-c2ccc(Cl)c(S(=O)(=O)NCCO)c2)s1 was read as Tg IFNy HTS -81*.
O=C1C[C@H]2CC[C@@H](CN1)N2C(=O)CN1CCOC1=O was read as Tg IFNy HTS -52.
CC(=O)O[C@H]1C[C@@]2(C)[C@@H](C[C@@H](O)[C@H]3[C@@]4(C)CC[C@@H](O)[C@@H](C)C4CC[C@@]32C)/C1=C(/CCC=C(C)C)C(=O)O (some centres not stated) was read as Tg IFNy HTS -28.
Screening c1ccc(CN2CCC3(CC2)CC(Nc2ncccn2)C3)nc1 returned Tg IFNy HTS 170.
